Source: PubChem BioAssay
A selection: hits, their analogues and other compounds. The true share with any hit is near 2.4%.
Arbovirus inh = arbovirus infection inhibition | AID 1251 | hit rate 0.37% among 200,000 | arbovirus infection cell-based antiviral screen | inhibition, % at 10 µM; in the data active means inhibition above about 30%
MEKK2 WT-MEK5 = raises or lowers MEK5 binding to wildtype human MEKK2 PB1 domain; Q9Y2U5; bead flow cytometry, Alexa488-MEK5 binding to MEKK2 WT; actives lie on both sides; binding response (% of control), % at 10 µM; hit rate 1.1% among 290,000; in the data active means binding response below about 67% or above about 130%
MEKK2 mut-MEK5 = signal of MEK5 binding to mutant human MEKK2 PB1 domain. bead flow cytometry, Alexa488-MEK5 binding to MEKK2 mutant. percent response, % at 10 µM. hit rate 0.35% among 290,000. AID 1530; in the data active means percent response above about 24%, passing the limit was not always enough
Pf gametocyte = kills late stage P. falciparum gametocytes; P. falciparum stage V gametocytes, ATP luminescence, 24 h; inhibition, % at 10.9 µM; hit rate 0.065% among 150,000;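 active means inhibition above the mean plus 3 SD of compounds within the control limits, set per campaign, cut at about 38% in these data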;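 further: 0% = DMSO wells and 100% = medium only without gametocytes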
MEKK3 PB1 HTS = modulators (inhibitors or enhancers) of MEK5 binding to human MEKK3 PB1 domain. bead-based flow cytometry, Alexa488-MEK5 binding to MEKK3; actives lie on both sides; 0 = blocked by unlabeled MEK5, 100 = vehicle. binding response (% of control), % at 10 µM. hit rate 1.4% among 290,000. AID 1529;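 active means binding response more than 3 SD above or below the average of its plate-row segment, actives on both sides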;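 further: Alexa488 bead fluorescence after subtracting the streptavidin-only scavenger bead signal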
Target sequence (Q99759 whole entry, looked up, the tested form may be a part): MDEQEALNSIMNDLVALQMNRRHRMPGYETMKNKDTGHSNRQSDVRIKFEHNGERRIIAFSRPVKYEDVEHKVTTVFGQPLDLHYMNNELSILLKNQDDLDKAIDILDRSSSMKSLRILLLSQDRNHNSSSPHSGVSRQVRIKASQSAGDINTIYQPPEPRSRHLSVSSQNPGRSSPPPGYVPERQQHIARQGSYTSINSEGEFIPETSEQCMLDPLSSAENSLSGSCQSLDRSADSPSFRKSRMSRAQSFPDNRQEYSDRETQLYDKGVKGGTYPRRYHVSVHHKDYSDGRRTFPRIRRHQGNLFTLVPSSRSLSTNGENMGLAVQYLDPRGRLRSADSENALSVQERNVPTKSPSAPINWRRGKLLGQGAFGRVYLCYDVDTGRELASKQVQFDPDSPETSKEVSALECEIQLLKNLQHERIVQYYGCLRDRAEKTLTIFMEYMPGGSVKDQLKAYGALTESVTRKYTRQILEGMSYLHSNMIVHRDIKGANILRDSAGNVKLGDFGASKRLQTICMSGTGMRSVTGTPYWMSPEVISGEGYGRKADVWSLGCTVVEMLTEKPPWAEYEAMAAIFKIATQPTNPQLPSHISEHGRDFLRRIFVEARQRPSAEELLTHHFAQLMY
MEKK2wt confirm = raises or lowers MEK5 binding to wildtype human MEKK2, retest | shares compounds with MEKK3 PB1 HTS | bead flow cytometry, Alexa488-MEK5 binding to MEKK2 WT; actives lie on both sides | binding response (% of control), % at 10 µM | hit rate 2.4% among 5,900; in the data active means binding response below about 16% or above about 210%; inactive means in between
MEKK2mut-MEK5 = signal of MEK5 binding to mutant human MEKK2, retest; bead flow cytometry, Alexa488-MEK5 binding to MEKK2 mutant; percent response, % at 10 µM; shares compounds with MEKK3 PB1 HTS; hit rate 2% among 5,900; in the data active means percent response mostly above about 71%, no sharp cut-off; inactive means mostly below about 38%;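 further: higher means compound restores mutant binding toward wildtype level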
MEKK3 confirm = confirmation of inhibitors of MEK5 binding to human MEKK3. shares compounds with MEKK3 PB1 HTS. hit rate 1.8% among 5,900. binding response (% of control), % at 10 µM. AID 1894. bead flow cytometry, Alexa488-MEK5 binding to MEKK3; stronger effect = lower value;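 active means binding response below 72% of control, or above a set upper limit, though filed actives all read lower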;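 further: 100% = DMSO only wells and 0% = binding blocked by excess unlabeled MEK5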
* = called active by the depositor; . = not tested or not shown; [ ] = remark or other dose.

SMILES	Arbovirus inh	MEKK2 WT-MEK5	MEKK2 mut-MEK5	Pf gametocyte	MEKK3 PB1 HTS	MEKK2wt confirm	MEKK2mut-MEK5	MEKK3 confirm
CCCn1c(CN2CCN(C(C)=O)CC2)nc2cc(S(=O)(=O)N(C)C)ccc21	.	95.0	-5.0	.	97.0	.	.	.
O=C(C#Cc1ccccc1)c1ccco1	.	102.0	4.0	.	99.0	.	.	.
Fc1cc(F)c2nc(N3CCCC3)sc2c1	6.5	89.0	-8.0	-33.2	102.0	.	.	.
CCCCNCC(=O)Nc1ccc(NC(=O)CNCCCC)cc1	-4.9	144.0*	27.0*	0.8	113.0	124.0	12.0	100.0
CCc1nccn1S(=O)(=O)c1cc(OC)ccc1OC	.	101.0	1.0	-1.3	99.0	.	.	.
Cc1ccc(S(=O)(=O)N2CCN(C(C)CC(=O)O)CC2)cc1 (centres undefined)	6.9	3.0*[inhibitor]	2.0	.	3.0*[inhibitor]	99.0	-1.0	101.0
CCCCc1nc2sc3c(SCC(=O)NCc4ccco4)ncnc3c2c2c1CCC2	-25.8	96.0	2.0	.	95.0	.	.	.
CC(C)NCC(O)Cn1c2c(c3ccccc31)CCc1c-2cnn1-c1ccccc1 (centres undefined)	-29.4	176.0*	30.0*	-6.7	110.0	149.0	25.0	106.0
Cc1ccc2nc(Cl)c3cc(C(=O)NCCCN4CCCC4)sc3c2c1	-29.8	162.0*	3.0	-2.5	109.0	174.0	46.0	114.0
CCCn1cc(S(=O)(=O)c2ccccc2)c(=O)c2cc(CC)ccc21	.	95.0	2.0	.	95.0	.	.	.
NCCSc1c(-c2ccc(Cl)cc2)[nH]c2ccccc12	.	171.0*	51.0*	2.2	106.0	171.0	29.0	106.0
CCN(c1cccc(C)c1)S(=O)(=O)c1ccc2c(c1)CCN2C(C)=O	-1.1	-1.0*[inhibitor]	-10.0	.	1.0*[inhibitor]	101.0	-4.0	103.0
O=C(c1cc(Cl)ccc1Cl)N1CCOCC1	2.0	-4.0*[inhibitor]	-21.0	-6.0	0.0*[inhibitor]	106.0	13.0	102.0
CCN(CC)CCCN(C(=O)c1ccc(F)cc1)c1nc(-c2ccc(OC)cc2)cs1	.	141.0*	24.0*	.	113.0	138.0	19.0	103.0
Cc1nc(NC(=O)c2ccccc2)sc1Cc1ccc2c(c1)OCO2	-14.3	111.0	5.0	-11.9	102.0	.	.	.
Nc1nc2c(F)cccc2s1	-16.1	102.0	0.0	-30.1	133.0*	102.0	1.0	99.0
CC(=O)c1ccc(NC(=O)C(C)n2c3ccccc3c3nc(=O)cc(C)n32)cc1 (centres undefined)	.	52.0	-17.0	25.7	44.0*[inhibitor]	103.0	-3.0	103.0
O=C(CNC(=O)c1ccc(F)cc1)Nc1ccccc1C(F)(F)F	.	77.0	-30.0	-21.6	88.0	.	.	.
CSc1cccc(NC(=S)NN(C)C)c1	.	60.0*[inhibitor]	-34.0	-2.1	68.0*[inhibitor]	114.0	4.0	106.0
COc1ccc(NC(=O)c2nc[nH]c2C(=O)N[C@@H](C)C(=O)OC(C)(C)C)cc1	.	101.0	-7.0	.	82.0*[inhibitor]	88.0	-9.0	89.0
c1ccc(OCCOc2cccc3cccnc23)cc1	-6.6	109.0	1.0	.	152.0*	94.0	0.0	94.0
CCN(CC)CCNC(=O)c1cc2c(-c3ccc(Cl)cc3)nn(C)c2s1	-27.3	191.0*	21.0	.	109.0	155.0	26.0	103.0
NNC(=O)c1cc(-c2ccc(N)cc2)nc2ccc(Br)cc12	.	95.0	0.0	-1.8	99.0	.	.	.
Cc1c(CNC2CCC(C)CC2)c(C(=O)O)c(C)n1Cc1ccccc1 (centres undefined)	1.0	111.0	1.0	11.0	140.0*	109.0	8.0	106.0
C#CCOCCOCCOCCNc1nc(N2CCN(C(=O)C(Cc3cc4ccccc4[nH]3)n3cc(C(N)C(C)CC)nn3)CC2)nc(N2CCN(C(=O)C(Cc3cc4ccccc4[nH]3)n3cc(C(N)C(C)CC)nn3)CC2)n1 (centres undefined)	-4.2	254.0*	105.0*	.	110.0	254.0*	107.0*	111.0
SMILES	Arbovirus inh	MEKK2 WT-MEK5	MEKK2 mut-MEK5	Pf gametocyte	MEKK3 PB1 HTS	MEKK2wt confirm	MEKK2mut-MEK5	MEKK3 confirm
CCN(c1ccccc1)S(=O)(=O)c1ccc(C(=O)N(CCCN(C)C)c2nc3c(C)cccc3s2)cc1	.	154.0*	20.0	.	103.0	166.0	31.0	110.0
O=C(O)CC1SC(=Nc2cccc(C(F)(F)F)c2)NC1=O (centres undefined)	3.4	133.0	15.0	-32.5	124.0*	91.0	-7.0	82.0
Cc1nc(C)c(CCNC(=O)c2ccc(C(F)(F)F)cc2)s1	-6.1	106.0	1.0	6.4	138.0*	102.0	3.0	105.0
N#Cc1cccn1-c1nccc(-c2cccs2)n1	-16.1	131.0	7.0	8.8	149.0*	93.0	-6.0	91.0
COc1ccc(N(CC(=O)NCC2CCCO2)S(=O)(=O)c2ccccc2)cc1OC (centres undefined)	.	96.0	0.0	.	99.0	.	.	.
COc1ccccc1NC(=O)CN1CCN(CC(=O)Nc2ccc3c(c2)OCCO3)CC1	10.4	112.0	24.0*	6.0	106.0	112.0	15.0	104.0
CCOC(=O)C(=Cc1ccc(F)cc1)C(=O)OCC	-23.7	121.0	33.0*	.	114.0	101.0	0.0	105.0
Cc1ccn(CC(=O)N2CCCC(N3CCN(c4cccc(Cl)c4)CC3)C2)n1 (centres undefined)	.	104.0	0.0	.	99.0	.	.	.
O=c1cc(O)c2sc3nc4c(c(C(F)(F)F)c3c2[nH]1)CCCCC4	.	99.0	0.0	-12.1	99.0	.	.	.
CCNc1ccc2noc3c2c1C(=O)c1ccccc1-3	-19.2	30.0*[inhibitor]	1.0	.	32.0*[inhibitor]	52.0	-14.0	56.0*
CC(=O)Nc1ccc(N2C(=O)CSC2c2ccc(F)cc2)cc1 (centres undefined)	1.3	80.0	-4.0	14.2	81.0*[inhibitor]	99.0	0.0	100.0
Cc1nccn1CCCN1C(=O)OC2(CCCCC2)C1(C)O (centres undefined)	1.2	108.0	1.0	2.5	104.0	.	.	.
COc1cc(NC(=O)C2CCCO2)c(OC)cc1Cl (centres undefined)	1.7	103.0	0.0	.	82.0*[inhibitor]	103.0	0.0	103.0
CC1=NN(C(=S)Nc2ccccc2)C(C)(C)C1	-7.9	102.0	-4.0	-16.1	101.0	.	.	.
C/C(=N\NC(=O)Cn1cc([N+](=O)[O-])cn1)c1ccc(O)cc1	.	103.0	5.0	-2.0	104.0	.	.	.
O=C(NC1CCCCC1)c1ccc(S(=O)(=O)c2ccccc2)cc1	0.9	82.0	-10.0	5.3	97.0	.	.	.
Cc1ccc(OC(=O)c2sc3ncn(C)c(=O)c3c2C)cc1	-2.9	87.0	-9.0	23.6	94.0	.	.	.
CN(CC(=O)Nc1ccc(F)cc1)CC(=O)Nc1ccc(F)c(F)c1F	12.1	75.0	-11.0	-6.2	67.0	.	.	.
O=C(Nc1ccc(N2CCOCC2)c(Cl)c1)c1cccnc1	3.8	98.0	2.0	.	101.0	.	.	.
